# The list is not random: actives were taken first. Their share in the collection is about 2.8%.
# NSD2 inh = inhibitors of human histone methyltransferase NSD2; O96028; NSD2 peptide methylation, AlphaScreen, 120 min; inhibition, % at 12.5 µM; 310,000 compounds, 0.54% hits; AID 743445; in the data active = inhibition above about 50%
# Target sequence (O96028 whole entry, looked up): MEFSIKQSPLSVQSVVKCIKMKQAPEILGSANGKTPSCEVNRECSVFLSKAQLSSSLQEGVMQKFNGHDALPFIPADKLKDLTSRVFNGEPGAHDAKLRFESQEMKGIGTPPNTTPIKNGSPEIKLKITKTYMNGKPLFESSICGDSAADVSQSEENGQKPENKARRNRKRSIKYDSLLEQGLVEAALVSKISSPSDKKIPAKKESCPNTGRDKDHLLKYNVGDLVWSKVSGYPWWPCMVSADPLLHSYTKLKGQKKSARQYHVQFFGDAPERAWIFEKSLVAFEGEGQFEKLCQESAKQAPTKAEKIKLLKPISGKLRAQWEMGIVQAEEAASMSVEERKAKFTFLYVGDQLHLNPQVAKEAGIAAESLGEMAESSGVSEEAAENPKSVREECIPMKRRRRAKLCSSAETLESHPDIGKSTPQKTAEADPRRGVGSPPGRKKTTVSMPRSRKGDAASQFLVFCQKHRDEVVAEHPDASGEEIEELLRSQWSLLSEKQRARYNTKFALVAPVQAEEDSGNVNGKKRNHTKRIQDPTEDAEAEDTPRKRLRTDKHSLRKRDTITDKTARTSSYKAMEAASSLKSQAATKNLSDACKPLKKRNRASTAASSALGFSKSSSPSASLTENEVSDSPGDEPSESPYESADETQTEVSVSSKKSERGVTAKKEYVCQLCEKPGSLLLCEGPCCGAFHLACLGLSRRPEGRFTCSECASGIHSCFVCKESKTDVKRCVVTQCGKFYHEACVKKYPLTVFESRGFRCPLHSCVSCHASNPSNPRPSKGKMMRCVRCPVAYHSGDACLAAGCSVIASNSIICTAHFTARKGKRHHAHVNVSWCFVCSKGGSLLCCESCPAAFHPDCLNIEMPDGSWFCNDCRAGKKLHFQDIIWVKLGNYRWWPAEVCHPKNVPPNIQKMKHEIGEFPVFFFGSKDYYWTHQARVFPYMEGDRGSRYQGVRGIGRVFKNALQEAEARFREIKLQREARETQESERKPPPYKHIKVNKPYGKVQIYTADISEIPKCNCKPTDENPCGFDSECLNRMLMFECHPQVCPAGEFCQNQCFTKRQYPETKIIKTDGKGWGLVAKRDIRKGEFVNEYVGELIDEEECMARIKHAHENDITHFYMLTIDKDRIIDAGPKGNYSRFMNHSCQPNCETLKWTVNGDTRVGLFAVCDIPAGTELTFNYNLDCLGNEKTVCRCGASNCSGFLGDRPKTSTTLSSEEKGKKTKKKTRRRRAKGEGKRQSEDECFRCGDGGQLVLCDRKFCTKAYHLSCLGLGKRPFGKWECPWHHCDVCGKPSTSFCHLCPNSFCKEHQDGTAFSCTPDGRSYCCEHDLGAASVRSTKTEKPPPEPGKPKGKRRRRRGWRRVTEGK
# Glyco luc inh = N-linked glycosylation inhibition; D54 ERlucT glycosylation luciferase reporter, 24 h; percent of 100 nM tunicamycin response; reporter increase, % at 12.5 µM; 360,000 compounds, 0.23% hits;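 active = mean luciferase reporter signal, scaled so untreated is 0 and the glycosylation-blocking control 100, at or above a set limit in every replicate; inconclusive = mean reaches the limit but not every replicate does; inactive = mean below the limit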;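 note: luciferase carries N-glycosylation sites so blocking glycosylation raises the light; 0% = median of neutral control wells and 100% = median of 100 nM tunicamycin wells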
# HIV Env fusion = blocks HIV Env-driven cell-cell fusion | HeLa-JRFL Env/CEM21 cell fusion, luciferase | inhibition, % at 12.3 µM | 360,000 compounds, 1.1% hits | AID 651610;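 active = mean replicate inhibition score of at least 50 and every replicate individually at or above 50; inconclusive = only one of the two criteria met; inactive = mean below 50 and not all replicates reaching 50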;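 note: 0% = plate neutral controls and 100% = maraviroc near 300 nM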
# Shn3 3UTR inh = inhibitors of Schnurri-3 3'UTR reporter in osteoblasts; Clone20 osteoblast Shn3 3'UTR firefly luciferase, 24 h; inhibition, % at 12.5 µM; 360,000 compounds, 0.52% hits;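 active = mean inhibition of at least 75% with every replicate also reaching 75%; inconclusive = mean inhibition at least 75% but some replicate below; inactive = mean inhibition below 75%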;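 note: 0% = median of neutral control wells and 100% = pilot-screen positive control compound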
# EBV LMP1 NFkB = Epstein-Barr LMP1 NF-kappaB reporter inhibition; 350,000 compounds, 0.69% hits; AID 504558; LMP1-induced NF-kappaB luciferase reporter cells, luminescence; inhibition, % at 12.5 µM; in the data active = inhibition above about 41%; inconclusive = no clear call, values can overlap the other calls;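 note: 0% = neutral control wells and 100% = reference inhibitor control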
# PAX8 reporter = inhibitors of PAX8 transcriptional activity in RMG-I cells; RMG-I TPO-luciferase reporter, SteadyGlo, 24 h; inhibition, % at 12.6 µM; 360,000 compounds, 1.2% hits; AID 652154;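 active = mean replicate inhibition at least 60% with every replicate also reaching 60%; inconclusive = only one of the two criteria is met; inactive = mean below 60% and not all replicates reaching 60%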;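 note: luciferase light reporting Pax8 driven TPO promoter activity; plate controls were median of neutral control wells for no effect and mitoxantrone controls for full effect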
# The depositor's hits bear a star; ? = inconclusive; . = no result given; ! = not active in a repeat; [ ] = remark or other dose.
SMILES,NSD2 inh,Glyco luc inh,HIV Env fusion,Shn3 3UTR inh,EBV LMP1 NFkB,PAX8 reporter
CN(C)c1ccc(NC(=S)c2ccccn2)cc1,25,-20,27,62,73*,?
Cc1ccc2c(CN3CCN(Cc4ccc5c(c4)OCO5)CC3)cc(=O)oc2c1C,1,2,.,1,1,.
COc1ccc(OC)c2sc(N3CCc4ccccc4C3)nc12,.,2,-12,-13,5,-14
CCOC(=O)c1ccccc1NS(=O)(=O)c1ccc(OCC)cc1,-2,7,63*,9,-14,.
O=C(Nc1nc(COc2ccccc2)cs1)C12CC3CC(CC(C3)C1)C2,4,-4,68*,-23,-33,.
CN(C)C(=O)C[C@H]1CC[C@H]2[C@@H](COC[C@@H](O)CN2C(=O)C2CCCC2)O1,.,.,2[16.7 µM],.,.,-9
COC(=O)N(C)C[C@@H]1OCc2ccccc2-c2c(n(C)c3ccccc23)C(=O)N([C@H](C)CO)C[C@@H]1C,.,2,66*!,-9,-16,-18
CC(=O)NC(c1cc(Cl)c2cccnc2c1O)C(C)C (stereo not drawn),.,-12,6,86*,23,27
COc1cccc(NC(=O)N[C@@H]2CC[C@@H](CC(=O)Nc3ccc(-c4ccccc4)cc3)O[C@H]2CO)c1,.,.,14[16.7 µM],.,.,-3
Cc1cccc(/C=C/c2onc(C)c2[N+](=O)[O-])n1,-3,.,-14,.,.,5
CNC[C@H]1Oc2ccc(NC(=O)Cn3cnnn3)cc2CC(=O)N([C@@H](C)CO)C[C@@H]1C,.,.,.,.,.,16
COc1ccc(/C=N/NC(=O)c2sccc2OCc2ccc(F)cc2)cc1OC,-1,38*,.,-9,-1,.
O=C(/C=C/c1ccccc1)NC(NC(=S)Nc1ccc(Cl)cc1)C(Cl)(Cl)Cl (stereo not drawn),.,8,61*,?,38,.
O=C(C1CCC1)N1CC2(C1)[C@H](c1ccccc1)[C@@H](CO)N2C(=O)c1ccccn1,.,.,.,.,.,-12
COc1ccc(S(=O)(=O)Nc2ccc3c(c2)CC(=O)N([C@H](C)CO)C[C@@H](C)[C@H](CN(C)S(=O)(=O)c2ccccc2)O3)cc1,.,.,3[16.7 µM],.,.,-10
C[C@@H]1CN([C@@H](C)CO)C(=O)Cc2cc(NS(=O)(=O)c3cccs3)ccc2O[C@H]1CN(C)C(=O)Nc1ccccc1,.,.,-22[16.7 µM],.,.,-21
CCNC(=O)C[C@@H]1C=C[C@H](NS(=O)(=O)c2ccc(F)cc2)[C@H](CO)O1,.,.,5[16.7 µM],.,.,1
CCCC(=O)NCCc1nc2ccccc2n1C,5,-2,53,-1,-2,3
CN(C)c1ccc(/C=N/Nc2cccc(C(=O)O)c2)cc1,1,-9,43,92*,61*,-22
CN(c1ccccc1)S(=O)(=O)c1cccc(NC(=O)C2=NNC(=O)CC2)c1,-1,0,64*,33,6,.
Cc1ccc(C(=O)Nc2ccc3c(c2)OCCO3)c(C)c1,-1,-22,23,57,58*,68*
O=C(Nc1ccncc1)C1COc2ccccc2O1 (stereo not drawn),-3,-2,.,3,-5,.
OC(c1cccc(OCc2ccccc2)c1)c1nnc(-c2ccccc2)o1 (stereo not drawn),.,-4,73*,14,1,26
C[C@H]1CN([C@@H](C)CO)C(=O)c2cc(/C=C/c3ccccc3)cnc2O[C@H]1CN(C)Cc1cncnc1,.,.,-13[16.7 µM],.,.,.
COc1ccc(S(=O)(=O)N(C)C[C@H]2Oc3ccc(NC(=O)C4CC4)cc3CC(=O)N([C@H](C)CO)C[C@H]2C)cc1,.,.,25[16.7 µM],.,.,.
SMILES,NSD2 inh,Glyco luc inh,HIV Env fusion,Shn3 3UTR inh,EBV LMP1 NFkB,PAX8 reporter
Cc1ncccc1C(=O)N1CCCC(C(=O)c2ccc3c4c(cccc24)CC3)C1 (stereo not drawn),4,-1,90*,9,-1,-10
N#Cc1c(SCC(=O)Nc2ccc(C(F)(F)F)cc2)sc2c(O)cc(=O)[nH]c12,.,1,1,-16,2,14
C[C@H]1CCCCO[C@H](CN(C)Cc2ccccc2)[C@@H](C)CN([C@@H](C)CO)C(=O)c2cc(NS(=O)(=O)c3ccccc3)ccc2O1,.,.,20[16.7 µM],.,.,1
NCCCNc1nc(N)c([N+](=O)[O-])c(NC2CCCCC2)n1,11,-15,-441,75,-12,78*
CC1CN(Cc2c(O)ccc3c2oc(=O)c2ccccc23)CC(C)O1 (stereo not drawn),98*,0,-13,-22,-2,6
C[C@@H]1CN([C@@H](C)CO)C(=O)Cc2cc(NC(=O)Nc3cccc4ccccc34)ccc2O[C@H]1CN(C)C(=O)NC1CCCCC1,.,.,-11[16.7 µM],.,.,-4
C[C@@H]1CN([C@H](C)CO)C(=O)c2c(c3ccccc3n2C)-c2ccccc2CO[C@@H]1CN(C)S(=O)(=O)c1ccc(C(F)(F)F)cc1,.,.,.,.,.,93*
C[C@@H]1CN([C@@H](C)CO)C(=O)Cc2cc(NC(=O)c3ccncc3)ccc2O[C@@H]1CN(C)Cc1ccc(-c2ccccc2)cc1,.,.,-2[16.7 µM],.,.,102*
OCCCNc1cc(-c2ccnc(Nc3cccc(Cl)c3)n2)ccn1,.,-7,52,90*,89*,98*
C/C=C(\C)C(=O)OC1CC(C)(C)C[C@H]2C3=CC[C@@H]4[C@@]5(C)CCC(O[C@@H]6O[C@@H](C(=O)O)[C@@H](O)C(O[C@@H]7OC[C@H](O)[C@@H](O)[C@@H]7O[C@@H]7OC(CO)C(O)[C@@H](O)[C@@H]7O)C6O[C@@H]6OC(CO)C(O)C(O)C6O)[C@@](C)(CO)[C@@H]5CC[C@]4(C)[C@]3(C)CC(O)[C@@]12CO (stereo partly drawn),.,-8,-23,9,8,75*
CCSc1nc(COC(=O)NC)c(COC(=O)NC)n1C,27,0,-5,3,4,7
O=C(CC1Sc2ccccc2NC1=O)NNc1ccc(Cl)cc1Cl (stereo not drawn),-3,13,.,7,-25,22
CC(CCc1ccccc1)NC(=O)c1ccc(NC(=O)c2cccc(Br)c2)cc1 (stereo not drawn),-1,-4,17,18,5,6
O=C(C[C@H]1C=C[C@@H](NC(=O)NC2CCCCC2)[C@H](CO)O1)NCc1ccc(F)cc1,.,.,2[16.7 µM],.,.,6
O=C1C(Nc2ccccc2)=C/C(=N/S(=O)(=O)c2cccs2)c2ccccc21,.,-19,.,97*,87*,.
C[C@@H]1CN([C@H](C)CO)C(=O)c2cc(NC(=O)Nc3ccccc3)ccc2O[C@@H](C)CCCCO[C@@H]1CN(C)Cc1ccc(Cl)c(Cl)c1,.,.,19[16.7 µM],.,.,86*
C[C@@H]1CCCCO[C@@H](CN(C)Cc2ccc(C(F)(F)F)cc2)[C@H](C)CN([C@H](C)CO)C(=O)c2cc(NC(=O)Nc3ccc4c(c3)OCO4)ccc2O1,.,.,65*[16.7 µM],.,.,71*
Oc1[nH]c2ccccc2c1N=Nc1c(F)c(F)c(Cl)c(F)c1F,5,2,-37,-20,69*,-7

# Screening results: PubChem BioAssay, Broad Institute
